Paper PMC7862700, “An all-to-all approach to the identification of sequence-specific readers for epigenetic DNA modifications on cytosine”

Tests used:
Test in all cases: DAPPL (digital affinity profiling via proximity ligation, sequencing); 10 mM Tris-HCl pH 7.5, 50 mM NaCl, 1 mM DTT, 4% glycerol, room temperature, 30 min; GST-TFs on glutathione beads, 16-mer random dsDNA library, 0.1% formaldehyde crosslink after washing; high values mean tight binding
FLI1 = biological target: T1, FLI1 (Homo sapiens, UniProt Q01543 1-452); conditions: protein: recombinant; tags: N-terminal GST; dsDNA, one strand shown
T1 sequence: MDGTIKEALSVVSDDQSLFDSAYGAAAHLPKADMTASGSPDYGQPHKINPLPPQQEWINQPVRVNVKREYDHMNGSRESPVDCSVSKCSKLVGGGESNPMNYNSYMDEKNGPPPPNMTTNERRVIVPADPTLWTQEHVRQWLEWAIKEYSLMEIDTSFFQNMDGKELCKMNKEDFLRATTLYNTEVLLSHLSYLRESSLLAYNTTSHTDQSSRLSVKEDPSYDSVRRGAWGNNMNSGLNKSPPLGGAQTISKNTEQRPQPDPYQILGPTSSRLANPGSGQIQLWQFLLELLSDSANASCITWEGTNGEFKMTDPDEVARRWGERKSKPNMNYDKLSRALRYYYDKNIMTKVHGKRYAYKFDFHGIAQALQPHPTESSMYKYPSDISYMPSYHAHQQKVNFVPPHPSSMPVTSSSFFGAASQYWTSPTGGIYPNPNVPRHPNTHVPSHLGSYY
Procedure, shortened: (§1)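 Binding signal is defined as a hexamer's read frequency for one factor over its frequency for the tag-only sample. To obtain reads, GST-fused human transcription factors were expressed in yeast, captured on glutathione beads, barcoded with DNA and pooled with that sample. Pools met 200 nmole of a 16-mer random double-stranded DNA library in Tris/NaCl/DTT/glycerol buffer for 30 min at room temperature before washing, 0.1% formaldehyde crosslinking, proximity ligation (BsaI/T4 ligase, 1 h, 37 °C), PCR and Illumina NextSeq500 sequencing.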

ELK1 = biological target: T2, ELK1 (Homo sapiens, UniProt P19419 1-428); conditions: protein: recombinant; tags: N-terminal GST; dsDNA, one strand shown
T2 sequence: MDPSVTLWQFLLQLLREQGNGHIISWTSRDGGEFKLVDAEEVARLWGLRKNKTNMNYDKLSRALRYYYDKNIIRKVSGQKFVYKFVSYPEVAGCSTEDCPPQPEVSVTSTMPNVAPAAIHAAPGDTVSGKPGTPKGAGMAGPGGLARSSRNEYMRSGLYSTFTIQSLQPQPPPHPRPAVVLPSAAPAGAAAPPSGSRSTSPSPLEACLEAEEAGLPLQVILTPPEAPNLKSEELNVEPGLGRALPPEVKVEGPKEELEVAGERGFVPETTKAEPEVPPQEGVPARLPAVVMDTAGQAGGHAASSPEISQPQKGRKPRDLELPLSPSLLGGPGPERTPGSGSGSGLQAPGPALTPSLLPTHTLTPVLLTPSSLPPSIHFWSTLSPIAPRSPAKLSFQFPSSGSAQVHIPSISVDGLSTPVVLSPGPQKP
Procedure, shortened: as §1

GABPA = biological target: T3, GABPA (Homo sapiens, UniProt Q06546 1-454); conditions: protein: recombinant; tags: N-terminal GST; dsDNA, one strand shown
T3 sequence: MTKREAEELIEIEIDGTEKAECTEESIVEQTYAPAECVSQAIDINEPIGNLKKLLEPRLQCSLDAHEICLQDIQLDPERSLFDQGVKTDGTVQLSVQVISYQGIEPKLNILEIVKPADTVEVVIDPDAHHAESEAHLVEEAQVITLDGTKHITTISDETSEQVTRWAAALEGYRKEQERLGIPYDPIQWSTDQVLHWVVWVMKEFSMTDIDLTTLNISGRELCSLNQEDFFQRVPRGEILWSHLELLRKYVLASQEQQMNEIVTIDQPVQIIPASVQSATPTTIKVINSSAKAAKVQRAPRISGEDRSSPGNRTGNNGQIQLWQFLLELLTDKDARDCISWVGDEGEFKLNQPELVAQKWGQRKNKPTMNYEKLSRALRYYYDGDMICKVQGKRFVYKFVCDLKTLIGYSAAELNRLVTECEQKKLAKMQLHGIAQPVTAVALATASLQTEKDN
Procedure, shortened: as §1

ERG = biological target: T4, ERG (Homo sapiens, UniProt P11308 1-479); conditions: protein: recombinant; tags: N-terminal GST; dsDNA, one strand shown
T4 sequence: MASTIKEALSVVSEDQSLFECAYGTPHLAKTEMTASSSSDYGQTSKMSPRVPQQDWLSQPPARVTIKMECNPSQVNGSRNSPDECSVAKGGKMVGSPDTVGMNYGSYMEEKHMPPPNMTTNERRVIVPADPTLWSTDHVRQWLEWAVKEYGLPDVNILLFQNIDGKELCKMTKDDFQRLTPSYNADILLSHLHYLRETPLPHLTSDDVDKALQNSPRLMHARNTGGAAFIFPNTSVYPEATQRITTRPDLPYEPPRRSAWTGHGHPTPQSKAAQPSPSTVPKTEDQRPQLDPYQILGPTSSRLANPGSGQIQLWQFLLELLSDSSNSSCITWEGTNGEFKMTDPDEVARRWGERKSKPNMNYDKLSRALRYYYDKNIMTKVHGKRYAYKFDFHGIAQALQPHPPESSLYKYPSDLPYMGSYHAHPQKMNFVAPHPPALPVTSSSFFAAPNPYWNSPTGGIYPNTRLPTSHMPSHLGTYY
Procedure, shortened: as §1

ELF1 = ELF1 (Homo sapiens, UniProt P32519 1-619); conditions: protein: recombinant; tags: N-terminal GST; dsDNA, one strand shown
Chain of ELF1 (P32519 whole entry): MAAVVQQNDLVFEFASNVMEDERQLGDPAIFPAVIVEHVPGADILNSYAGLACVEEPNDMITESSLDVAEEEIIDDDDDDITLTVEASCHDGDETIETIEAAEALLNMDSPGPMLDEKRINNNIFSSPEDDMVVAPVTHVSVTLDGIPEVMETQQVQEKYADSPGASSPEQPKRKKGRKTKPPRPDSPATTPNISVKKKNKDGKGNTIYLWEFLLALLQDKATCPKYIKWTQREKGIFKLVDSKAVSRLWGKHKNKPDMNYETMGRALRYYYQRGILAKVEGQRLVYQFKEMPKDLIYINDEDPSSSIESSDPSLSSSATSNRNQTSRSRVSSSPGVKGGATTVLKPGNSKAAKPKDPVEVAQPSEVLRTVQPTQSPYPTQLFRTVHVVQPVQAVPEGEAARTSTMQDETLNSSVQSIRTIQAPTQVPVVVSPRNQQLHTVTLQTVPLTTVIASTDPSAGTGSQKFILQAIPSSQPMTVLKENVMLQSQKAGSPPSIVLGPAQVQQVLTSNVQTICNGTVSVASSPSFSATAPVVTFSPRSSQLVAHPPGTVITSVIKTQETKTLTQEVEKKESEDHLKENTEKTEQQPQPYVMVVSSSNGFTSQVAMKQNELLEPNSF
Procedure, shortened: as §1

EHF = biological target: T5, EHF (Homo sapiens, UniProt Q9NZC4 1-300); conditions: protein: recombinant; tags: N-terminal GST; dsDNA, one strand shown
T5 sequence: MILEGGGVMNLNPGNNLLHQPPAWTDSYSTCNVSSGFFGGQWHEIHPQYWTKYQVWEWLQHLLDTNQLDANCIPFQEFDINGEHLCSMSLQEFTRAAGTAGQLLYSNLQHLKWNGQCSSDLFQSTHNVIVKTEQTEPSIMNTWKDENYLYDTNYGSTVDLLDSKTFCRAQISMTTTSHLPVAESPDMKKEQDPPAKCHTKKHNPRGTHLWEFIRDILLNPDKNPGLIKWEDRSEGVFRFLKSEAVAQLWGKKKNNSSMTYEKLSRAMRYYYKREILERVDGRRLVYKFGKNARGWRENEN
Procedure, shortened: as §1

SPI1 = SPI1 (Homo sapiens, UniProt P17947 1-270); conditions: protein: recombinant; tags: N-terminal GST; dsDNA, one strand shown
Procedure, shortened: as §1

SPIB = SPIB (Homo sapiens, UniProt Q01892 1-262); conditions: protein: recombinant; tags: N-terminal GST; dsDNA, one strand shown
Chain of SPIB (Q01892 whole entry): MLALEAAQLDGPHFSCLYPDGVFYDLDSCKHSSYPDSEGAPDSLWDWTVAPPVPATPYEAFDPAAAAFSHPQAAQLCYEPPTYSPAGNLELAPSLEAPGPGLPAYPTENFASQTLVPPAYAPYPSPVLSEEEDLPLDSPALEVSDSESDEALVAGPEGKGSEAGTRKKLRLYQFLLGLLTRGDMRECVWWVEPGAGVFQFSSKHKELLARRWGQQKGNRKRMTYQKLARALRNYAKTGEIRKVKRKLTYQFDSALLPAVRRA
Procedure, shortened: as §1

ELK3 = biological target: T6, ELK3 (Homo sapiens, UniProt P41970 1-407); conditions: protein: recombinant; tags: N-terminal GST; dsDNA, one strand shown
T6 sequence: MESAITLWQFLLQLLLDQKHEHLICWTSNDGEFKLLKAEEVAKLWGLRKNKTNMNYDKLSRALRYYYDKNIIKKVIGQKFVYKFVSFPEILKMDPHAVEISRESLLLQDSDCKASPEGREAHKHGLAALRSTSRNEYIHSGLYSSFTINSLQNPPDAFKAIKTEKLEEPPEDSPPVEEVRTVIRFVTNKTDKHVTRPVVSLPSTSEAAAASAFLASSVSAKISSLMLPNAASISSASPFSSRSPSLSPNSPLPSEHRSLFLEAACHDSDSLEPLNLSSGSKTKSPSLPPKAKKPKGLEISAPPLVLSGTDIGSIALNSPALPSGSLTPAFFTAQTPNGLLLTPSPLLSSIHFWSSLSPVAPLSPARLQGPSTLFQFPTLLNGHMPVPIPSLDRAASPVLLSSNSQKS
Procedure, shortened: as §1

FEV = biological target: T7, FEV (Homo sapiens, UniProt Q99581 1-238); conditions: protein: recombinant; tags: N-terminal GST; dsDNA, one strand shown
T7 sequence: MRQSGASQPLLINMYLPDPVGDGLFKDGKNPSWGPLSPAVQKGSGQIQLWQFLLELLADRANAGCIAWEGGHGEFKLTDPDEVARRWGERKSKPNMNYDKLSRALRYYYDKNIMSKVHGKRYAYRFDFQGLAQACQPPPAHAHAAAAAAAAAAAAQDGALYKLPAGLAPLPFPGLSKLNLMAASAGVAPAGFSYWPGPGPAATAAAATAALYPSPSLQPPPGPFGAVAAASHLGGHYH
Procedure, shortened: as §1

ETV5 = ETV5 (Homo sapiens, UniProt P41161 1-510); conditions: protein: recombinant; tags: N-terminal GST; dsDNA, one strand shown
Chain of ETV5 (P41161 whole entry): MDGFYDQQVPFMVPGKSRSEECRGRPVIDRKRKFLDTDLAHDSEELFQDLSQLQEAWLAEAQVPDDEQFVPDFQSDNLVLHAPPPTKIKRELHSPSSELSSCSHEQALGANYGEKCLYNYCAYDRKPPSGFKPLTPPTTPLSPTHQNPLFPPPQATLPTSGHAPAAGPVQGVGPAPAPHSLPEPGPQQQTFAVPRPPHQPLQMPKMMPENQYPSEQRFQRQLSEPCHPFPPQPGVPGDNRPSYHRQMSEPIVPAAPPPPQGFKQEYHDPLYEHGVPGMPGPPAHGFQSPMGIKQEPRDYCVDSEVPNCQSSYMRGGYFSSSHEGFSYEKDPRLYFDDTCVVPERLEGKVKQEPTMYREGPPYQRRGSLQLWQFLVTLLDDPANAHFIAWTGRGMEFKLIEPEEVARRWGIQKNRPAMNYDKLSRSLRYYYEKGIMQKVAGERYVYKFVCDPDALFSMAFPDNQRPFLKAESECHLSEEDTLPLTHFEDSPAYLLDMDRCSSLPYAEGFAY
Procedure, shortened: as §1

HSF1 = HSF1 (Homo sapiens, UniProt Q00613 1-529); conditions: protein: recombinant; tags: N-terminal GST; chain copies: 3; dsDNA, one strand shown
Chain of HSF1 (Q00613 whole entry): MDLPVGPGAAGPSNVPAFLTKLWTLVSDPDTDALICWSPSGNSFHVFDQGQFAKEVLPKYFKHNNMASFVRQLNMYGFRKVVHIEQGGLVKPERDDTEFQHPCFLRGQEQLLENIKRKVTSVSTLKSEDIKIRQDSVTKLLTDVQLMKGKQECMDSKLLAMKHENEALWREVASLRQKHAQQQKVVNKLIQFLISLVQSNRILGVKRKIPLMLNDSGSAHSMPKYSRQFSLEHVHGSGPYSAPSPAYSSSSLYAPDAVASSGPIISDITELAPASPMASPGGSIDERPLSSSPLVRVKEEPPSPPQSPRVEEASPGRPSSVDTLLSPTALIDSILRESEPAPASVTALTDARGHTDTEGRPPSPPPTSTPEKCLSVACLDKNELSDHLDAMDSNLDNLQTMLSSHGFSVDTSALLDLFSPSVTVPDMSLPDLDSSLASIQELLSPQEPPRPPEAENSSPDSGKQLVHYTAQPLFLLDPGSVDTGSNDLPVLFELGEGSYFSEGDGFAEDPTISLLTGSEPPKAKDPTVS
Procedure, shortened: as §1

SPIC = biological target: T8, SPIC (Homo sapiens, UniProt Q8N5J4 1-248); conditions: protein: recombinant; tags: N-terminal GST; dsDNA, one strand shown
T8 sequence: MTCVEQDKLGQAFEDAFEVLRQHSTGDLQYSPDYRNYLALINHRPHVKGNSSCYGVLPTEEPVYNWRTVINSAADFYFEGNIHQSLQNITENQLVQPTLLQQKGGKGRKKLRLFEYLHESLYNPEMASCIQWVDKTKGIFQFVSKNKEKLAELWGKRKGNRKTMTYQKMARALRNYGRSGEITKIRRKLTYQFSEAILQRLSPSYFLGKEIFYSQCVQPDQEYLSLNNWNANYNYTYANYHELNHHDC
Procedure, shortened: as §1

ELF4 = ELF4 (Homo sapiens, UniProt Q99607 1-663); conditions: protein: recombinant; tags: N-terminal GST; dsDNA, one strand shown
Chain of ELF4 (Q99607 whole entry): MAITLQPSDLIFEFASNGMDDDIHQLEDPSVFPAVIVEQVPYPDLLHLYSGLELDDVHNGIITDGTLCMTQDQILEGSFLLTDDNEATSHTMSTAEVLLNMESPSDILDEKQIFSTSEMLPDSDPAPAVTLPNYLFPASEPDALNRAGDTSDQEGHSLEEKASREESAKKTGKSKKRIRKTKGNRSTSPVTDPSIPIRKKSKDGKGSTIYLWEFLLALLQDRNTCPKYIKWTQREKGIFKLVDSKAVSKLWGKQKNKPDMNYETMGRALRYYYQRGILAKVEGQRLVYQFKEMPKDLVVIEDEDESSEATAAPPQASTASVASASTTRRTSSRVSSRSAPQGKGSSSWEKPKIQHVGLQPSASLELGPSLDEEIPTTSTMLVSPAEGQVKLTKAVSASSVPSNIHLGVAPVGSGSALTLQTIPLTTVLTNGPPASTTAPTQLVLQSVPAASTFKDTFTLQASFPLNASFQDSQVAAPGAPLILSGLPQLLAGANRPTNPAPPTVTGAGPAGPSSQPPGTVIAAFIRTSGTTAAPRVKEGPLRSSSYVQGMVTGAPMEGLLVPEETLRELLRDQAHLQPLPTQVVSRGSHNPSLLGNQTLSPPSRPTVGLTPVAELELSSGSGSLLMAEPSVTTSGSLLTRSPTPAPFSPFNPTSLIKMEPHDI
Procedure, shortened: as §1

ELK4 = biological target: T9, ELK4 (Homo sapiens, UniProt P28324-2 1-405); conditions: protein: recombinant; tags: N-terminal GST; dsDNA, one strand shown
T9 sequence: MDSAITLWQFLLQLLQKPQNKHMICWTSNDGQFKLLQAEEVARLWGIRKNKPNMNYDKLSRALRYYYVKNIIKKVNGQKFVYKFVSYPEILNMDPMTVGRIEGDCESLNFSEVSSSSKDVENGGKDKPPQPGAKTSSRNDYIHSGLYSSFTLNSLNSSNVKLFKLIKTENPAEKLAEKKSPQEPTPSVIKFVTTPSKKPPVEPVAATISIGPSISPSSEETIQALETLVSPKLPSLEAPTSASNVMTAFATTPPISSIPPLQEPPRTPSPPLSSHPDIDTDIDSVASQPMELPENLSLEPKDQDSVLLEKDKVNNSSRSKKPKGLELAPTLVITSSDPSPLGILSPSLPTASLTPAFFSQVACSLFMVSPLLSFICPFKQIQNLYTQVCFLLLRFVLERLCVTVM
Procedure, shortened: as §1

ETV2 = biological target: T10, ETV2 (Homo sapiens, UniProt O00321 1-342); conditions: protein: recombinant; tags: N-terminal GST; dsDNA, one strand shown
T10 sequence: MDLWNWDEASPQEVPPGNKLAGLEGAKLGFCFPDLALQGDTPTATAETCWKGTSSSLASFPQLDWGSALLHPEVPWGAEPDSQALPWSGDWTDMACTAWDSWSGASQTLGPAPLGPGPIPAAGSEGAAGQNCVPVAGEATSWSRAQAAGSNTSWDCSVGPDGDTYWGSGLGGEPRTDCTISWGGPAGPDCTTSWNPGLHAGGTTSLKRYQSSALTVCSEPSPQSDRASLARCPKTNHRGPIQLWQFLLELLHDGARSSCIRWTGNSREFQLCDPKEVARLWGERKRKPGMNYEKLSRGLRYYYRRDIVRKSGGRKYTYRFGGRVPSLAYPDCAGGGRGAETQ
Procedure, shortened: as §1

ELF3 = biological target: T11, ELF3 (Homo sapiens, UniProt P78545 1-371); conditions: protein: recombinant; tags: N-terminal GST; dsDNA, one strand shown
T11 sequence: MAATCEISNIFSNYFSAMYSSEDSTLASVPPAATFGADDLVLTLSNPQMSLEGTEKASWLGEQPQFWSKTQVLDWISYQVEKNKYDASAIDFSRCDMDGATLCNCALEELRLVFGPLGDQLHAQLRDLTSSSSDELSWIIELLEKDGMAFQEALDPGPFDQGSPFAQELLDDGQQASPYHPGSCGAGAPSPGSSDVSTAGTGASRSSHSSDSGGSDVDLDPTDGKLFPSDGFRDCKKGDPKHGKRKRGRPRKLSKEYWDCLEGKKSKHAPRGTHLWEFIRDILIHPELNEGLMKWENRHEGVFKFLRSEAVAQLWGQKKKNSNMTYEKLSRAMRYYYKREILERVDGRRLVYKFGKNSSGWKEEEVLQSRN
Procedure, shortened: as §1

CRX = CRX (Homo sapiens, UniProt O43186 1-299); conditions: protein: recombinant; tags: N-terminal GST; dsDNA, one strand shown
Chain of CRX (O43186 whole entry): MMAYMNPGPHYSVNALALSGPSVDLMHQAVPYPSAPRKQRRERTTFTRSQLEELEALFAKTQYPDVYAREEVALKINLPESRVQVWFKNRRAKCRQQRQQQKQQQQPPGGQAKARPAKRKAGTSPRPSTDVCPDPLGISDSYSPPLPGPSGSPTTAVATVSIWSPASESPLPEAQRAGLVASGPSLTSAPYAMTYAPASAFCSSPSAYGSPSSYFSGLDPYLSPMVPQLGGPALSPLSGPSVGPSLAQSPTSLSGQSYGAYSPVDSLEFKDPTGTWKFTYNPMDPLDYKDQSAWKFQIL
Procedure, shortened: as §1

ETV1 = ETV1 (Homo sapiens, UniProt P50549 1-477); conditions: protein: recombinant; tags: N-terminal GST; dsDNA, one strand shown
Chain of ETV1 (P50549 whole entry): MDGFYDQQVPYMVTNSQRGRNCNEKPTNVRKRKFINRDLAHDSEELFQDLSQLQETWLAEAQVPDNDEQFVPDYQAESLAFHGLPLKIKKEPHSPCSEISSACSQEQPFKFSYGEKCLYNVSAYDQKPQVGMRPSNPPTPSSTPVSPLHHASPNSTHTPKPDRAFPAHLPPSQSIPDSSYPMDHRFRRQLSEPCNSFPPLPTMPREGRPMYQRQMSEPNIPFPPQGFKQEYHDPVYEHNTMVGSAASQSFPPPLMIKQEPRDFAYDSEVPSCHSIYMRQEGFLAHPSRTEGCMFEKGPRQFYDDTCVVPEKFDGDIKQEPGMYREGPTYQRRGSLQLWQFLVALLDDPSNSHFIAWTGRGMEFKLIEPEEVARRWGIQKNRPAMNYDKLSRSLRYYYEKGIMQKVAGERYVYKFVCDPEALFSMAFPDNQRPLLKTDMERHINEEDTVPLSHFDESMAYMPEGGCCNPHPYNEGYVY
Procedure, shortened: as §1

With TACTTG the binding signal (FLI1) was 1.39 fold enrichment (6-mer frequency, TF over GST control), the binding signal (ELK1) was 1.39 fold enrichment (6-mer frequency, TF over GST control) and the binding signal (GABPA) was 1.34 fold enrichment (6-mer frequency, TF over GST control). For the same sequence, the binding signal (ERG) was 1.18 fold enrichment (6-mer frequency, TF over GST control), the binding signal (ELF1) was 1.32 fold enrichment (6-mer frequency, TF over GST control) and the binding signal (EHF) was 1.32 fold enrichment (6-mer frequency, TF over GST control). For the same sequence, the binding signal (SPI1) was 1.27 fold enrichment (6-mer frequency, TF over GST control), the binding signal (SPIB) was 1.44 fold enrichment (6-mer frequency, TF over GST control) and the binding signal (ELK3) was 1.35 fold enrichment (6-mer frequency, TF over GST control). The binding signal (FEV) was 1.22 fold enrichment (6-mer frequency, TF over GST control), the binding signal (ETV5) was 1.26 fold enrichment (6-mer frequency, TF over GST control) and the binding signal (HSF1) was 1.26 fold enrichment (6-mer frequency, TF over GST control). The binding signal (SPIC) was 1.35 fold enrichment (6-mer frequency, TF over GST control), the binding signal (ELF4) was 1.39 fold enrichment (6-mer frequency, TF over GST control) and the binding signal (ELK4) was 1.38 fold enrichment (6-mer frequency, TF over GST control). For the same sequence, the binding signal (ETV2) was 1.46 fold enrichment (6-mer frequency, TF over GST control), the binding signal (ELF3) was 1.54 fold enrichment (6-mer frequency, TF over GST control) and the binding signal (CRX) was 1.5 fold enrichment (6-mer frequency, TF over GST control). The binding signal (ETV1) was 1.54 fold enrichment (6-mer frequency, TF over GST control).
